# Assay outcomes: PubChem, National Center for Advancing Translational Sciences (NCATS)
# The list is not random: actives were taken first. Their share in the collection is about 11%.
# AMA1-RON2 inh – disrupts binding of P. falciparum AMA1 to RON2. AlphaScreen AMA1-biotinylated RON2 peptide binding. Potency, µM (highest dose often 58.2 µM), for inactives: at the highest dose activity change, negative = inhibition, hits mostly inhibitors. 0.2% of 360,000 active;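 note: 0% = vehicle wells and -100% = peptide control; nearly all actives have a fitted effect of over 45% in size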
#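 AMA1 (3D7) with his tag at 25 nM final met compounds first, then biotinylated RON2 peptide at 25 nM; detection used donor plus acceptor beads, 10 µg/mL apiece, read by AlphaScreen after 30 min at room temperature.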
# NS1 function inh – inhibitors of influenza NS1 protein function | Potency, µM (doses to about 46.1 µM), for inactives: at the highest dose activity, positive = more growth | 0.4% of 270,000 active; calls by dose curve; note: actives are rising curves; nearly all actives have a fitted effect of over 50% in size
#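 Recovery from NS1-induced slow growth read by OD600 in budding yeast switched to galactose assay medium (pH 6.0, -URA) at 1:100 dilution. Compound 23 nl per well; the matching strain lacking NS1 serves as control.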
# Pf growth 48h – P. falciparum growth inhibition at 48 hours (one generation); P. falciparum luciferase growth in erythrocytes, 48 h; Potency, µM (top dose mostly 28.7 µM), without a hit: at the top dose activity change, negative = inhibition, hits mostly inhibitors; 5.9% of 310,000 active; note: % is set by controls: 0 for no effect and ±100 for the full control effect
#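 Read-out is firefly luciferase luminescence from an integrated reporter in P. falciparum, so falling signal marks reduced parasite growth. Infected erythrocytes were at 2% hematocrit and 0.1% parasitemia (final) in Albumax-supplemented RPMI 1640.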
# Pf growth 96h – P. falciparum growth inhibition at 96 hour, primary screen for plastid delayed-death inhibitors; 6.9% of 320,000 active; AID 504834; Potency, µM (doses to about 28.7 µM), for the others: top-dose activity change, negative = inhibition, usual class: inhibitors; P. falciparum luciferase reporter growth, 96 h; note: % is set by controls: 0 for no effect and ±100 for the full control effect
#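 Cell-based qHTS: luciferase-tagged P. falciparum in erythrocytes (2% hematocrit, 0.05% parasitemia final) incubated with compounds for 96 hours, 37 C, 5% CO2; luciferase detection reagent then added and luminescence measured.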
# Sm TGR block – blocks Schistosoma mansoni thioredoxin glutathione reductase; Q962Y6; purified TGR, DTNB reduction, TNB absorbance 405 nm; Potency, µM (doses to about 114 µM), without a hit: top-dose activity change, negative = inhibition, most hits filed as inhibitors; 3% of 360,000 active; AID 485364; note: % is set by controls: 0 for no effect and ±100 for the full control effect; nearly all actives have a fitted effect of over 60% in size
#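 TGR 20 nM + NADPH 100 uM (dispensed conc.), cpd preinc 15 min RT; start with NADPH (500 uM addition) then DTNB (15 mM addition). Kinetic TNB absorbance, 405 nm filter. Four-parameter Hill fit across titration.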
# Numbers without * were called inactive; ? = inconclusive; . = not tested or not shown; ! = not active in a repeat; [ ] = another dose, or the depositor's remark. Unless noted, calls come from the whole dose curve; as a rule, active = well fitted curve in the direction sought with a large enough effect; inconclusive = small, poorly fitted or top-dose-only effect, or another doubt; inactive = no such curve, though single readings can be large; an effect the other way counts as inactive or inconclusive. Potency is the fitted concentration of half-maximal effect.
SMILES,AMA1-RON2 inh,NS1 function inh,Pf growth 48h,Pf growth 96h,Sm TGR block
COc1ccc(N2CCN(CCC(O)c3ccc4ccccc4c3)CC2)cc1 (stereo unspecified),-27%,0%,3.3µM*,-14%,-19%
COc1ccc(-n2c(SCC(=O)Nc3nc(C)cs3)nnc2-c2ccoc2C)cc1,-4%,-4%[9.22 µM],5.9µM*,3%,-31%
CCOc1ccc(C(C)NC(=O)Cc2ccccc2)cc1OCC (stereo unspecified),-14%,-6%,2.3µM*,2.1µM*,8%
O=C(COC(=O)c1ccccc1OCc1ccccc1Cl)NCC1CCCO1 (stereo unspecified),-1%,.,.,.,.
COc1ccc(C(=O)CN2C(=O)C(C)(C)Oc3ccc(C(=O)N4CCCCCC4)cc32)cc1,10%,-1%,.,9.3µM*,17%[11.4 µM]
Cc1cc(C)n(-c2ccc(C(=O)N3CCN(S(=O)(=O)c4ccc(C(C)C)cc4)CC3)cc2)n1,1%,.,12µM*,?,-6%
O=C1NC[C@H](CCCCN2CCN(CC3CCCCC3)C(=O)C2=O)N(CCC2CCCCC2)C1=O,3%,.,.,.,.
CC(C)(C)c1ccc(CN2C3=NCCCN3c3ccccc32)cc1,7%,-1%,3.7µM*,1%,-23%
Cn1cccc1CC(=O)N/N=C/c1ccco1,1%,8%,-8%,?,40µM*
O=C(Cc1ccccc1)N1CCCC(c2nc(-c3ccc(S(=O)(=O)N4CCCC4)cc3)no2)C1 (stereo unspecified),-1%,3%,.,8.3µM*,6%
Cc1cccc(-n2c(-c3ccco3)nc3nc4ccccc4nc32)c1,.,10%,1%,-7%,-20%
COc1ccc(-c2nc(SCC(=O)Nc3ccc4c(c3)OCO4)c(-c3ccccc3)[nH]2)cc1,.,.,.,.,-1%
O=C(Nc1ccccc1)N1CCCC(CNS(=O)(=O)Cc2ccccc2)C1 (stereo unspecified),15%,-4%,11%,-6%,-16%
CC(=O)NC(c1ccc(N(C)C)cc1)c1cc(Cl)c2cccnc2c1O (stereo unspecified),63%,.,.,.,.
Cc1cc(/C=N/n2cnnc2)c(C)n1-c1ccc2c(c1)OCO2,-11%,-2%,11%,10µM*,-9%
CC(C)(C)OC(=O)N1CCCC(C(=O)Nc2ccc(C(=O)N3CCCC3)cc2)C1 (stereo unspecified),-6%,.,.,.,.
CCCCn1c(N)c(N(CC(C)C)C(=O)c2cc(-c3ccco3)nc3ccccc23)c(=O)[nH]c1=O,-9%,.,?,13%,22µM*
CCN(c1ccccc1)S(=O)(=O)c1nnc(NC(=O)c2ccco2)s1,6%,2%,42%,21%,20µM*!
CCc1ccc(CN(C)Cc2nc(Cc3ccc(OC)c(OC)c3)no2)nc1,43%,-4%,?,5%,32µM*
CC1CN(c2ncc(/C=N/NC(=O)c3ccccc3O)s2)CC(C)O1 (stereo unspecified),72%,.,?,?,1%
CC(Cl)C(=O)NNc1cccc(Cl)n1 (stereo unspecified),12%,-1%,31%,-9%,13µM*
N#C/C(=C\c1c(N(Cc2ccccc2)Cc2ccccc2)nc2ccccn2c1=O)C(N)=O,0%,2%,4.7µM*,?,-12%
COc1cccc(NC(=O)c2c(C)nn(-c3ccccc3)c2Cl)c1,-5%,-34%,32%,4.7µM*,-5%
N#C/C(=C/c1cn(-c2ccccc2)nc1-c1cccc(OCc2ccc(F)cc2)c1)C(=O)NCCCn1ccnc1,9%,?,3.7µM*,2.1µM*,-2%
CN(C)c1ccc(-c2noc(C3CCN(S(=O)(=O)c4ccc(C(=O)O)cc4)CC3)n2)cc1,-4%,-9%,.,.,.
SMILES,AMA1-RON2 inh,NS1 function inh,Pf growth 48h,Pf growth 96h,Sm TGR block
O=C(NC(c1ccc(Cl)cc1)c1cc(Cl)c2cccnc2c1O)c1cccnc1 (stereo unspecified),106%,20%,1.2µM*,46%,-11%
COc1ccc(S(=O)(=O)N2CCC(C(=O)NCc3ccncc3)CC2)cc1OC,-5%,-17%,13%,23%,0%
COc1cc(C2(c3ccc(O)c(OC)c3)C(=O)Nc3c(C)cc(Br)cc32)ccc1O,-10%,.,.,.,.
COC(=O)c1cc2oc(C)cc2n1CC(=O)N1CCCc2ccccc21,-13%,-9%,?,6.6µM*,-17%
Cc1ccc(C)c(Nc2ncnc(N)c2[N+](=O)[O-])c1,-2%,1%,3%,2.1µM*,7%
CCOC(=O)c1oc2ccc(Cl)cc2c1NC(C)=O,0%,.,47%,-2%,-5%
CC(=O)N1CCCN(Cc2cn(-c3cc(C)ccc3C)nc2-c2ccccc2)CC1,-7%,1%,17µM*,-18%,0%
Cc1oc2c(CN3CCCCC3)c(O)ccc2c(=O)c1-c1ccc(Cl)cc1,-6%,3%,1.7µM*,?,3%
CC(=O)N1[C@H](Cc2ccccc2)C=C[C@]1(C)C(=O)NCCc1c[nH]c2ccccc12,-4%,-24%,-12%,?,-1%
Cc1ccc(Cn2c(SCCN3CCCCC3)nc3c2c(=O)[nH]c(=O)n3C)cc1,-4%,-20%,-14%,3.7µM*,1%
CS(=O)(=O)c1nc(S(=O)(=O)c2ccc(Cl)cc2)c(N2CCCCC2)s1,-7%,1%,?,6%,-18%
CCOc1cccc(C(=O)NC(=S)Nc2cccnc2)c1,-1%[2.32 µM],26%,39%,2.6µM*,45µM*
Cc1cccc(NC(=O)c2nc[nH]c2C(=O)N[C@@H](CCCCNC(=O)OC(C)(C)C)C(=O)OC(C)(C)C)c1,110%,?,4.7µM*,6.6µM*,2%
CCOc1ccc(C(c2c(O)cc(C)n(CCOC)c2=O)N2CCC(C)CC2)cc1 (stereo unspecified),.,.,.,.,20µM*
O=C(CSc1ncn[nH]1)N1N=C2/C(=C/c3ccccc3)CCCC2C1c1ccccc1 (stereo unspecified),22%,13%,?,7.4µM*,-13%
FC(F)(F)c1cnc(N2CCCN(C(=S)Nc3ccccc3)CC2)c(Cl)c1,7%,3%,1.7µM*,1.9µM*,-6%
Cc1nc(CC(=O)Nc2cc(Cl)ccc2C)cs1,.,.,.,.,-6%
Cc1ccc(S(=O)(=O)N2CCC(C(=O)OCC(=O)N(CC(C)C)C3CCS(=O)(=O)C3)CC2)cc1C (stereo unspecified),11%,4%,-18%,4%,3%
Nc1c2c(nc3ccccc13)N(C1CCCCC1)CC2,25%,-22%,13µM*,2%,-5%
CCNC(=O)Cc1c(OC)ccc2cc(Br)ccc12,1%,-3%,-2%,12%,9%
Cc1oc2ncn(C)c(=O)c2c1C(=O)N1CCN(c2ccccc2F)CC1,.,.,.,.,-3%
CCCn1c(=NC(=O)c2ccncc2)c(C#N)cc2c(=O)n3cccc(C)c3nc21,-3%,.,.,.,.
Cc1ccc2c(c1)c1c(n2CC(O)Cn2c(C)nc3ccccc32)C(=O)CCC1 (stereo unspecified),-2%,-59%,15µM*,2%,-11%
COC(=O)c1cc2sc(Cl)cc2n1CC(=O)N1CCCc2ccccc21,-2%,-10%,10µM*,21%,-8%
O=C(Nc1cc(C(F)(F)F)ccc1N1CCCCC1)c1cccc([N+](=O)[O-])c1,?,-2%,15µM*,?,15%
